Active and inactive are the calls of the source. Rule for the calls: active = hit-call score of the fitted dose curve at least 0.9, where 1 is the maximum; inactive = score below 0.9.
target: human FLT4 Receptor Tyrosine Kinase, FLT4 (gene 2324) (UniProt P35916); test: ERF_FR_ENZ_hFLT4: Eurofins (ERF) Enzymatic Radiometric [Km ATP] KinaseProfiler LeadHunter Assay for human FLT4 Receptor Tyrosine Kinase
Experimental: ERF_FR_ENZ_hFLT4 is a biochemical, single-readout assay that uses extracted gene-proteins in a cell-free assay. Measurements were taken 1.5 hour after chemical dosing in a 96-well plate. See FLT4 Human RTK Kinase Enzymatic LANCE Assay [Km ATP], Cerep.ERF_FR_ENZ_hFLT4 is an assay component calculated from the ERF_FR_ENZ_hFLT4 assay. It is designed to measure enzyme activity using a type of enzyme reporter as detected by fluorescence intensity with LANCE technology.Data from the assay component ERF_FR_ENZ_hFLT4 was analyzed at the assay endpoint, ERF_FR_ENZ_hFLT4, in the positive analysis fitting direction relative to DMSO as the negative control and baseline of activity. Using a type of enzyme reporter, loss-of-signal activity can be used to understand changes in enzymatic activity as they relate to gene FLT4. To generalize the intended target to other relatable targets, this assay endpoint is annotated to the kinase intended target family, where the subfamily is receptor tyrosine kinase.
Flt4 (h) is incubated with 8 mM MOPS pH 7.0, 0.2 mM EDTA, 500 uM […], 10 mM MgAcetate and [gamma-33P]-ATP (specific activity and concentration as required). The reaction is initiated by the addition of the Mg/ATP mix. After incubation for 40 minutes at room temperature, the reaction is stopped by the addition of phosphoric acid to a concentration of 0.5%. […]

human FLT4 Receptor Tyrosine Kinase, FLT4 (gene 2324), sequence (P35916 whole entry, looked up): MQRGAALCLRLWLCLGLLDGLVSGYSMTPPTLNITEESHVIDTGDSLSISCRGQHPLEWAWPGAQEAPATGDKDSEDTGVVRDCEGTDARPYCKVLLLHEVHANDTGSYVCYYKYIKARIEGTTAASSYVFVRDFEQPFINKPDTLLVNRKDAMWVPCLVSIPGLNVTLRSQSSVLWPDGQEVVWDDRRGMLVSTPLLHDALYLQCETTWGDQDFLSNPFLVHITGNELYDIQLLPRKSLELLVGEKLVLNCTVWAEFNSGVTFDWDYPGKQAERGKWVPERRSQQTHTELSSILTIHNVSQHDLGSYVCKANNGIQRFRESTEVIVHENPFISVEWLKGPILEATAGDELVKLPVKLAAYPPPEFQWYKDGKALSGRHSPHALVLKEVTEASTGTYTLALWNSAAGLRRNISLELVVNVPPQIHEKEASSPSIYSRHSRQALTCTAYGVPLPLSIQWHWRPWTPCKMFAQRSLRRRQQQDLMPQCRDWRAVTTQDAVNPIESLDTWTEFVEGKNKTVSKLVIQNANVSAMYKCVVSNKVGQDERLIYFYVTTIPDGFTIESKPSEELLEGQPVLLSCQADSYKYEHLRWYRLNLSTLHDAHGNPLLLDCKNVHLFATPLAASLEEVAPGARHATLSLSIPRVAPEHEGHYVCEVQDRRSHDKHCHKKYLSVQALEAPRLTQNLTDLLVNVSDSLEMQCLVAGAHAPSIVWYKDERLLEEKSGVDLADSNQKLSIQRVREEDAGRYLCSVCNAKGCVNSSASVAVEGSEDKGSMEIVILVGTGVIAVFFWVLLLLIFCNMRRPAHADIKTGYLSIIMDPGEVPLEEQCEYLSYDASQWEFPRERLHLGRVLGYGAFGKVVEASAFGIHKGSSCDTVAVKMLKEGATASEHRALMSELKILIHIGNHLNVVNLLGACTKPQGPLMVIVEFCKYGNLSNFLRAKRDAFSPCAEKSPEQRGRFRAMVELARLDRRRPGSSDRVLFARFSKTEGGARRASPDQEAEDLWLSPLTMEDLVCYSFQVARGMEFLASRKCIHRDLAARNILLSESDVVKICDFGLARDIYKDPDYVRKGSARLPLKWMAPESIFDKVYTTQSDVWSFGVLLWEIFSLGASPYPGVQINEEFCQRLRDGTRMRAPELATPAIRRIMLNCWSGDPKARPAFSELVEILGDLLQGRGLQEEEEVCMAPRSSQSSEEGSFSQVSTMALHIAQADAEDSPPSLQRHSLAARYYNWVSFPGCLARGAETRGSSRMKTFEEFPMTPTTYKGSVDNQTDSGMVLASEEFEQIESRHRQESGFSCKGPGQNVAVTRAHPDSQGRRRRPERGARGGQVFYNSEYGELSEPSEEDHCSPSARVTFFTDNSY

SMILES	AC50
O=C(/C=C/c1ccc(O)cc1)CC(=O)/C=C/c1ccc(O)cc1	1910 nM (active)
